The values below come from PubChem BioAssay AID652105 (National Center for Advancing Translational Sciences (NCATS), 2013).

The whole screen tested about 330,000 compounds, of which about 4,100 (1.2%) were called active. About 2% were inconclusive and are not listed. This excerpt belongs to a sample that is enriched for actives. Values without a mark were called inactive. The calls were made as follows: active = max response of -50% or lower; inconclusive = between -30% and -50%; inactive = -30% or higher.
% is scaled to controls: 0 for no effect and ±100 for the full control effect.

Phosphatidylinositol 5-phosphate 4-kinase type-2 alpha (Homo sapiens), sequence (P48426 whole entry, looked up): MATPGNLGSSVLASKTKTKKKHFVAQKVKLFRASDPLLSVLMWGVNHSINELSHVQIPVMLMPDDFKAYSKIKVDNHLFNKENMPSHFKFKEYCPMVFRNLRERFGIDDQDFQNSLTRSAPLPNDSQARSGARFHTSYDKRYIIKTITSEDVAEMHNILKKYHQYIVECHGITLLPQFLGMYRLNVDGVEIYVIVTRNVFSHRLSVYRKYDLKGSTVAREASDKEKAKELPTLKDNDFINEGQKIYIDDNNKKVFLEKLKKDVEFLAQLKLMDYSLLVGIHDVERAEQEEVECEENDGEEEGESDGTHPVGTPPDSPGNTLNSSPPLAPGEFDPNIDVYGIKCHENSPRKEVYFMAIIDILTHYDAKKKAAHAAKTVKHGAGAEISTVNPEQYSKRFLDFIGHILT

For this experiment, the target named is Phosphatidylinositol 5-phosphate 4-kinase type-2 alpha (Homo sapiens) (UniProt P48426). As to the kind of experiment: qHTS for Inhibitors of phosphatidylinositol 5-phosphate 4-kinase (PI5P4K). Also: value at the top dose of about 77 µM. Particulars: PI5P4Kalpha enzyme, ADP-Glo luminescence, 60 min; hits give low values. The procedure, abridged:
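PI5P4Kalpha ADP-Glo assay; 5 microM ATP final; 60 min RT reaction; HEPES pH 7.4/EGTA/CHAPS, 5% DMSO; controls lacking substrate or enzyme; luminescent end-point.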
On to `COc1cc(NC(=O)c2cc(-c3ccc(F)cc3OC(C)C)n[nH]2)cc(OC)c1OC`, for which the max response is -6.5%.
As for `COc1ccc(C(C(=O)NCc2ccccc2)n2c(=O)c(-c3ccccc3)nc3ccccc32)cc1` (centres undefined), the figure is 7.1%.
The value for `O=C1NC[C@H](CCCCN2C[C@H](Cc3ccc(O)cc3)N(CCc3ccccc3)C(=O)C2=O)N(CCc2ccccc2)C1=O` was -2.29%.
As for `Nc1c(NCCc2ccccc2)c2ccccc2oc1=O`, the figure is -0.531%; as for `O=S1(=O)CC(N2CCN(CCO)CC2)CN1Cc1cn(Cc2ccc(Cl)cc2)nn1` (centres undefined), -1.75%; as for `CCc1nc2c(OCCOc3ccc(F)cc3)cccn2c1N(C)C(=O)c1ccccc1F`, -7.43%.
As to `COc1ccc(S(=O)(=O)/N=C2\C=C(NS(=O)(=O)c3ccccc3)C(=O)c3ccccc32)cc1`, the max response was -64.4% (active).
The value for `OC[C@@H]1CN(C2CCCC2)C[C@H](n2cnc3c(NC4CCC4)ncnc32)O1` was -2.43%; that for `CCOc1ccc(NC(=O)CCNC(=O)c2ccc(Br)cc2)cc1` was -0.675%.
As for `Cc1ccnc(N2CCCC(C(=O)NC3CC3)C2)n1` (centres undefined), the figure is -0.042%; as for `O=C(/C=C/c1ccc(F)cc1)NCCNC(=O)/C=C/c1ccc(F)cc1`, 3.31%.
As for `CCC(C)Cn1c(O)cc2nn(-c3nc4ccccc4s3)c(=O)c-2c1C` (centres undefined), the figure is -79.1% (active).
As for `COc1ccc(-c2coc3c(C(=O)NC(C)C)cccc23)c(C)c1`, the max response was -1.18%.
Regarding `N#C/C(=C(/O)COC(=O)COc1ccc(Cl)cc1)c1nc2ccccc2[nH]1`, the max response is -17%.
As for `Cc1cccc(C)c1NC(=O)C(c1cccc2ccccc12)n1c(=O)c(-c2ccco2)nc2ccccc21` (centres undefined), the figure is -75.2% (active); as for `CCOC(=O)[C@]12CCCC=C1N(CCC1=CCCCC1)C(=O)[C@H](CC(=O)N1CCN(C(=O)c3ccco3)CC1)C2`, -6.59%.
As for `O=C1c2ccccc2C(=O)N1CCCCCCN1C(=O)c2ccccc2C1=O`, the figure is 1.45%; as for `CCNC(=S)NNC(=O)Cc1ccccc1`, 5.73%; as for `Cc1ccc(-c2c(C)n([O-])c3c([n+]2=O)CCC3)cc1`, 0.293%.
As for `COC(=O)c1ccc2nc(C3CCCCC3)c(Cc3cccc(F)c3)n2c1`, the figure is -0.596%.
Regarding `O=C(NCC(=O)N1CCCC(C(F)(F)F)C1)c1ccccc1F` (centres undefined), the max response is 3.2%.
As for `COC(=O)[C@]12CCCCC=C1N(Cc1ccco1)C(=O)[C@H](CC(=O)NCCCCc1ccccc1)C2`, the figure is 0.498%; as for `COC(=O)C1(C(=O)OC)C[C@H](c2ccccc2)N(Cc2ccccc2OC)[C@@H]1c1ccccc1`, 15.9%; as for `N#CC1=C(N)Oc2[nH]c(=S)[nH]c(=O)c2C12C(=O)Nc1ccccc12` (centres undefined), -89.2% (active).
The value for `C[C@H]1CN([C@@H](C)CO)C(=O)c2cc(C3=CCCCC3)cnc2O[C@@H]1CN(C)C(=O)Cc1ccccc1` was -2.83%; that for `CCc1nc2ccc(C(=O)NCCNC(C)=O)cn2c1N(CC)Cc1cccc(Br)c1` was 2.11%; that for `CCc1nc2ccc(C(=O)N(C)CCN(C)C)cn2c1N(CC)CCOC` was 2.65%.
Take `Cc1cccc(C)c1NC(=O)C(c1ccc(C(F)(F)F)cc1)n1c(=O)c(-c2ccco2)nc2ccccc21` (centres undefined): the max response was -54% (active).
The value for `COc1cc(/C=N/NC(=O)c2ccc(N3CCCC3=O)cc2)ccc1O` was 0.256%; that for `CN(C)/N=C/c1cc(Cl)cc([N+](=O)[O-])c1O` was -13.3%; that for `CN(C(=O)COC(=O)Cc1ccccc1[N+](=O)[O-])C1CCS(=O)(=O)C1` (centres undefined) was 1.78%.
Regarding `NC(Cc1ccccc1)c1csc(Nc2cc(Oc3ccccc3)ncn2)n1` (centres undefined), the max response was 1.15%.
As for `O=C(N/N=C/c1cc2c(cc1Br)OCO2)C1COc2ccccc2O1` (centres undefined), the figure is 0.44%; as for `Nc1ccccc1SCc1cc([N+](=O)[O-])cc2c1OCOC2`, 0.872%; as for `O=C(Cc1cccs1)N(CC1CCCO1)C1(C(=O)NC2CCCCC2)CCCCC1` (centres undefined), -55.8% (active).
As for `CCCNC(=O)C1(C)CCCN(C(=O)c2oc3ccccc3c2C)C1` (centres undefined), the figure is -7.4%.
The value for `Cc1ccccc1C1=NC(C(F)(F)F)(C(F)(F)F)c2c(n(-c3ccc(F)cc3)c(=O)[nH]c2=O)N1` was -8.19%.
For the compound `COC(=O)c1sc2[nH]c(=S)n(N)c(=O)c2c1C`, the max response is -60.5% (active).
As for `Cc1cn([C@H]2C[C@H](O)[C@@H](/C=C/C(=O)NCCCc3ccccc3)O2)c(=O)[nH]c1=O`, the figure is -0.963%.
As for `CC(C)C[C@@H]1COc2cc(N3CCC[C@@H]3CO)ccc2S(=O)(=O)N1`, the figure is 2.99%.
As for `COc1ccc(OC)c2sc(NC(=O)C3COc4ccccc4O3)nc12` (centres undefined), the figure is 2.71%.
On to `COCc1c(N)c(C)nc(Cl)c1C#N`, for which the max response was -79.4% (active).
The value for `CC(=O)c1ccc(S(=O)(=O)N2CCC3(CC2)OCCO3)cc1` was 1.8%; that for `NS(=O)(=O)c1ccc(N=Nc2c(O)[nH]c3ccc(Br)cc23)cc1` was -0.139%; that for `Nc1cccc(-c2cncc(N3CCN(Cc4ccccn4)CC3)n2)c1` was -6.48%.
The value for `CCOc1cccc(/C=N/N2C(=O)CSC2=S)c1O` was -51.6% (active).
As for `CCCNC(=O)c1cc(C2CCCCN2S(=O)(=O)c2ccc(C#N)cc2)on1` (centres undefined), the figure is 7.08%; as for `CN(C)C(=O)c1cccc(-c2cnc3sc(NCc4ccc5c(c4)OCO5)nn23)c1`, -16.9%.
Consider `CC(=O)c1nn(-c2ccccc2)c(=Nc2ccccc2)cc1C`, for which the max response is -0.302%.
The value for `CC1=C(C(=O)N(C(C)C)C(C)C)CC(CC(=O)NCCCCc2ccccc2)C(=O)N1CCC1=CCCCC1` (centres undefined) was -0.015%.
As for `CCOC1=C2[C@@H](CN(S(=O)(=O)c3ccc(C)cc3)[C@H]2c2ccccc2F)[C@H]2C(=O)N(Cc3ccccc3)C(=O)[C@H]2C1`, the max response is -0.38%.
As for `CC(=O)Nc1cccc(-c2cc(NC=O)c3ncc(-c4ccc(F)c(Cl)c4)n3c2)c1`, the figure is -70.3% (active); as for `COC(=O)c1ccc2nc(-c3ccc(F)cc3)c(Cc3ccc(C)cc3)n2c1`, 0.932%; as for `COc1ccc(C2=NN(C(C)=O)C(c3ccccc3)C2)cc1` (centres undefined), -5.07%.
The value for `Cc1ccc(S(=O)(=O)N2[C@@H](Cc3ccccc3)CO[C@H]2CC(=O)OCc2ccccc2)cc1` was 4.77%.
As for `CC1=C/C(=N\OS(=O)(=O)c2ccccc2)C=CC1=O`, the figure is -78.8% (active).
Turning to `O=C(Nc1ccc2c(c1)OCCO2)C1c2ccccc2OCC(=O)N1Cc1ccccn1` (centres undefined), the max response is 6.39%.
With `CCC(CC)C(C(=O)NC1CCCC1)N1CCN(c2cc(C)nc3ccccc23)CC1` (centres undefined), the max response was -1.13%.
The value for `Cc1ccc2c(CN3CCN(S(=O)(=O)c4ccccc4C(F)(F)F)CC3)cc(=O)oc2c1` was -4.51%; that for `Cc1ccc([C@H]2N[C@]3(CCCN(CC4CCCCC4)C3=O)[C@H]3C(=O)N(Cc4ccccc4)C(=O)[C@@H]23)cc1` was -7.84%.
As for `O=C(O)c1ccc2c(=O)n3c(nc2c1)/C(=C/c1ccc(OC(F)F)cc1OC(F)F)CC3`, the figure is -50.1% (active); as for `O=C1NC[C@H](CCCCN2CCN(CCc3ccccc3)C(=O)C2=O)N(CC2CCCCC2)C1=O`, -2.74%.
Take `CN(C)c1cccc(NC(=O)c2ccc(-c3ccc(F)c(F)c3)c3ccoc23)c1`: the max response is 2.45%.
As for `NC(c1csc(NC(=O)Nc2cccc(C(F)(F)F)c2)n1)C1CCCCC1` (centres undefined), the figure is 10.5%.
The value for `CCN(CC)C(=O)CSC(Nc1cccc(F)c1)=C(C#N)C#N` was -66.7% (active); that for `CCCCCn1nnnc1-c1nc2cc3ccccc3cc2[nH]c1=O` was -6.84%; that for `CC(=O)Nc1cc(-c2ccc(N3CCN(C)CC3)cc2)cn2c(-c3ccc(F)cc3)cnc12` was -9.82%.
The value for `COc1cccc(CNC(=O)[C@@H]2CCCN2C(=O)[C@@H]2CCCN2C(=O)c2ccccc2)c1` was -1.24%; that for `Cc1cccnc1C(NC(=O)C1CCN(Cc2ccc(Cl)c(Cl)c2)CC1)c1ccc(Cl)cc1` (centres undefined) was 13.1%; that for `O=[N+]([O-])c1ccc(CN2CC(N3CCC(c4ccccc4)CC3)CS2(=O)=O)cc1` (centres undefined) was 5.16%.
As for `CCCCc1c(-c2ccc(Br)cc2)ncn1CCc1ccccc1OC`, the max response was 11.5%.
For `C=C1c2c(Cl)ccc(O)c2C(O)=C2C(=O)[C@]3(O)C(O)=C(C(N)=O)C(=O)[C@@H](N(C)C)[C@@H]3[C@@H](O)C12` (some centres undefined), the max response was -76.5% (active).
For `CN(C)c1cc(-c2ccc(F)cc2)oc(=O)c1Cl`, the max response was -9.22%.
The value for `CCN1CCN(CCNC(=O)c2ccc3c(c2)NC(=O)/C(=C\c2cccc(Cl)c2)S3)CC1` was -64.1% (active); that for `COc1cccc(-c2cnc3c(NC(C)=O)cc(-c4cccc(NC(C)=O)c4)cn23)c1` was -7.23%.
Regarding `O=C(COC(=O)Cc1ccc(Cl)cc1Cl)NCc1ccco1`, the max response is 0.392%.
For `O=[n+]1c2c(n([O-])c3cc(Br)ccc31)CCC2`, the max response is -56.6% (active).
As for `CCCc1nc2c3ccccc3ccn2c1Cc1ccccc1C(F)(F)F`, the figure is -0.571%; as for `COC(=O)c1ccc2nc(-c3cccc(Br)c3)c(Cc3ccccc3C(F)(F)F)n2c1`, 4.18%.
As for `CN1C2CCC1CC(NC(=O)c1ccc([N+](=O)[O-])cc1)C2` (centres undefined), the figure is 0.848%.
The value for `CC(=O)OC[C@@H]1CN(Cc2ccccc2)C[C@H](n2cnc3c(NCc4ccco4)ncnc32)O1` was -7.06%; that for `CC(C)c1cc(Cn2c3ccccc3c(=O)n2C(C)Cn2cc(C3CC3)nn2)on1` (centres undefined) was -4.48%.
`COc1ccc(Br)cc1/C=N/NC(=O)c1cccc(S(=O)(=O)N2CCOCC2)c1`: the max response is -4.11%.
The value for `COC(=O)[C@]12CCCCC=C1N(CCC1=CCCCC1)C(=O)[C@H](CC(=O)NCC1CCCCC1)C2` was 7.3%.
The value for `C=CS(=O)c1sc(Cl)c(N2CCOCC2)c1[N+](=O)[O-]` (centres undefined) was -71.5% (active); that for `C[C@H]1CN([C@@H](C)CO)C(=O)CCCn2nncc2CO[C@@H]1CN(C)S(=O)(=O)c1cccc(C#N)c1` was 8.11%.
As for `CCOP(=O)(OCC)C(Cc1ccccc1)N=C(c1ccccc1)c1ccccc1` (centres undefined), the figure is 10.7%.
Regarding `COCCN1C(=O)N[C@@H](c2ccccc2)C(C(=O)OC)=C1C`, the max response is 3.31%.
Turning to `Cc1ccsc1C(=O)N/N=C/c1ccc([N+](=O)[O-])cc1`, the max response is -10.5%.
